# Bioassay records deposited in PubChem by National Center for Advancing Translational Sciences (NCATS).
# Most compounds without a hit are left out; they make up all but 12% or so of the library.
# G9a inh – inhibitors of human histone lysine methyltransferase G9a. Q96KQ7. G9a H3K9 monomethylation, AlphaScreen, 2 h. Potency, µM (highest dose often 102 µM), actives largely listed as inhibitors. 8.8% of 350,000 active. AID 504332; further: nearly all actives have a fitted effect of over 75% in size
# Target sequence (Q96KQ7 913-1193 limits assumed): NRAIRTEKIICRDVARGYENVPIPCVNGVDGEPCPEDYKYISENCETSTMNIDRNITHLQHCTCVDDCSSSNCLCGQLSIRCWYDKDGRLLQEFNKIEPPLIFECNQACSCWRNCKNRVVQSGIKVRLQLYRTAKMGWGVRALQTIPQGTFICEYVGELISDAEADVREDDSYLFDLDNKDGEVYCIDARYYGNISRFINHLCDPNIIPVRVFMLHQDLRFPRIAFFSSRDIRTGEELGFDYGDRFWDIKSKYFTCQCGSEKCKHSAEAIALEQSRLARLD
#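 G9a (20 nM) preincubated 15 min RT with compounds, then 500 nM biotinylated H3K9 peptide and 20 uM SAM added; 2 h RT reaction. Monomethyl-H3K9 product detected by AlphaScreen with anti-H3K9me1 antibody, streptavidin donor and anti-rabbit IgG acceptor beads.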
# Sfp inh – inhibitors of Bacillus subtilis Sfp phosphopantetheinyl transferase; Q9F4F7; 3.5% of 310,000 active; Potency, µM, actives largely listed as inhibitors; AID 1490; Biochemical Sfp PPTase activity, qHTS;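 further: the enzyme is Sfp with the accession as filed and its product quenches rhodamine fluorescence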
#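 Step 1, compound plus 15 nM Sfp-PPTase, 15 min, room temperature. Step 2, add rhodamine-CoA (5 uM) and BHQ-2-YbbR (12.5 uM). Step 3, read 525/598 nm fluorescence at 0 and 30 min.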
# HP1b chromo inh – HP1-beta chromodomain-methylated histone interaction inhibition; P83916; AlphaScreen HP1-beta / biotin-H3K9me3 peptide binding; Potency, µM (doses to about 114 µM), actives largely listed as inhibitors; 0.56% of 390,000 active; AID 540317; further: nearly all actives have a fitted effect of over 70% in size
# Target sequence (P83916 whole entry, looked up): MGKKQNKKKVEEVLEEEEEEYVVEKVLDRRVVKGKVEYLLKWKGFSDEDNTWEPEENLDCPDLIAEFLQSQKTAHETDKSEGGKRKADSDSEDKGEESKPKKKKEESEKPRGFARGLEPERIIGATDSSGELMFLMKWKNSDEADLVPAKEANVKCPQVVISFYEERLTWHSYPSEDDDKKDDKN
#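 Compound inhibition of the preformed complex between 50 nM HP1-beta and 50 nM biotinylated H3K9me3 peptide was read by AlphaScreen. Buffer was PBS pH 7.4 with 0.01% Tween-20. Incubations ran 30 min at room temperature, with 10 ug/mL donor/acceptor beads.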
# BAZ2B block – BAZ2B (human) inhibition; Q9UIF8; AlphaScreen BAZ2B-H3K14Ac peptide displacement; Potency, µM (series often up to 114 µM), usual class: inhibitors; 4.4% of 360,000 active; further: nearly all actives have a fitted effect of over 60% in size
#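 AlphaScreen luminescence quantifies BAZ2B engagement of H3K14Ac peptide; the protein and biotinylated peptide are both at 50 nM final, buffer PBS pH 7.4 with 0.01% Tween-20, all steps at room temperature.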
# JMJD2A Tudor inh – blocks the human JMJD2A Tudor domain; O75164; AlphaScreen JMJD2A-Tudor / H3K4me3 peptide binding; Potency, µM (highest dose often 114 µM), actives largely listed as inhibitors; 4.4% of 390,000 active; further: nearly all actives have a fitted effect of over 50% in size
# A number is an active result; 0 = inactive; ? = inconclusive; - = no result shown; [ ] = dose if it differs, or a comment. The call rests on the fitted dose curve; in most records, active means well fitted curve in the direction sought with a large enough effect; inconclusive means small, poorly fitted or top-dose-only effect, or another doubt; inactive means no such curve, though single readings can be large; an effect the other way counts as inactive or inconclusive.
SMILES,G9a inh,Sfp inh,HP1b chromo inh,BAZ2B block,JMJD2A Tudor inh
CCCCNc1c(-c2ccc(OC)c(Sc3ccc(OC)cc3)c2)nc2cnccn12,-,-,0,-,?
COc1ccc(CCN2CC(C(=O)NCCc3ccccc3C(F)(F)F)CCC2=O)cc1 (centres undefined),0,0,0,0,0
Cc1nc(NS(=O)(=O)c2ccccc2)sc1NC(=O)OC(C)C,0[0.0925 µM],50.1µM,0,0,0
Nc1ccc(Nc2ccccc2)c(S(=O)(=O)O)c1,45µM,0,0,56µM,?
O=C(CC1C(=O)NCCN1Cc1ccc(-c2ccccc2)cc1)NCc1ccccc1 (centres undefined),?,?,0,?,0
CC(=C\c1ccco1)/C=C1/SC(=S)N(CC(=O)O)C1=O,40µM,28µM,0,50µM,0
O=C(OCC(=O)N1N=C(c2ccc(Cl)cc2)CC1c1ccco1)c1ccccc1O (centres undefined),18µM,?,0,0,0
CCN1CCN(CC(=O)c2c[nH]c3ccccc23)CC1,0,0,0,0,0
Fc1ccc(Nc2nc(-c3cccnc3)cs2)cc1,0,0,0,0,0[11.4 µM]
COC(=O)CN1C(=O)CSc2ccc(S(=O)(=O)Nc3cccc(C)c3C)cc21,0,-,0,0,0
CSc1ccc(CC2C(=O)Nc3ccccc32)cc1 (centres undefined),0,-,0,0,0
CC1CCN(S(=O)(=O)c2ccc(C(=O)Nc3sc4c(c3C(N)=O)CC(C)(C)NC4(C)C)cc2)CC1,0,-,0,0,?
COc1ccc(S(=O)(=O)N2CCOCC2)cc1NC(=O)Cc1cccs1,0[2.33 µM],-,0,0,0
CC(=O)Nc1ccc(OS(=O)(=O)O)cc1,-,0,-,-,-
CC1CCN(c2ccc(S(=O)(=O)N3CCC(C)CC3)cc2N)CC1,0,0,0,0,0
CCc1ccccc1NS(=O)(=O)c1ccc(NC(=O)N2CCCC2)cc1,0,-,0,0,0
Cc1ccc(S(=O)(=O)N(Cc2n[nH]c(=S)n2-c2ccccc2)c2ccccc2)cc1,-,0,0,?,0
COc1ccc(NCC(=O)n2c(C)c(C)c3ccccc32)cc1,10µM,0,0,0,0
CC1=NN(C(=O)c2ccc(Cl)cc2)C(O)(c2ccccc2)C1 (centres undefined),-,0,0,50µM,?
C=CCn1c(N)c(C(=O)NC2CCCCC2)sc1=S,0,15.8µM,0,0,0
CCC(=O)N1CCc2cc(S(=O)(=O)CCC(=O)Nc3ccc(F)c(F)c3)ccc21,0,0,0,56.2µM,0
CC(=O)Nc1ccc2c(c1)Cc1c(F)cccc1-2,-,-,0,-,0
CCCCCCNc1c([N+](=O)[O-])cc(C)cc1[N+](=O)[O-],-,-,8.9µM,-,13µM
CCn1cc(C(=O)NCc2ccco2)c(=O)c2cc(F)c(N3CCN(C(=O)c4ccco4)CC3)cc21,14.1µM,?,0,56.2µM,0
Cc1ccc(S(=O)(=O)Nc2ccc(N3CCOCC3)nc2)cc1,?,0,0,0,0[11.4 µM]
SMILES,G9a inh,Sfp inh,HP1b chromo inh,BAZ2B block,JMJD2A Tudor inh
CN(C)c1ccc(/C(=N\O)c2ccccc2)cc1,14.1µM,0,0,0,50.1µM
CCSc1ncc(Cl)c(C(=O)Nc2ccc(S(=O)(=O)N3CCC(C)CC3)cc2)n1,0,-,0,0,0
CS(=O)(=O)NCCCNc1ccc(C(F)(F)F)cc1[N+](=O)[O-],0,0,0,0,0
O=C(NCNC(=O)c1ccccc1)c1ccccc1,0,0,0,0,0
Cc1nc(C)c(C(=O)NNS(=O)(=O)c2ccc([N+](=O)[O-])cc2)s1,7.9µM,0,0,0,2µM
Cc1cccc(C)c1NC(=O)CCS(=O)(=O)c1ccc2c(c1)n(C)c(=O)c(=O)n2C,0,-,0,?,0
CC(Oc1ccc(Br)cc1)C(=O)N(C)CC(=O)Nc1ccc(N2CCOCC2)cc1 (centres undefined),50µM,-,0,0,0
CC(=C/C(=O)O)/C=C/c1ccc(Cl)o1,11µM,?,71µM,50µM,0[11.4 µM]
COc1cc(OC)cc(-c2sc3ccc(OC)cc3c2C#CCCO)c1,0[0.501 µM],-,0,?,0
CC(C)CN(C(=O)CCNC(=O)c1ccccc1Cl)C1CCS(=O)(=O)C1 (centres undefined),0,-,0,0,0
Cc1ccccc1NC(=O)C(Cl)=C(Cl)Cl,0,0,0,0,0
COc1ccccc1CN(Cc1cc2c(C)ccc(C)c2[nH]c1=O)Cc1nnnn1Cc1ccco1,13µM,20µM,0,0,0
COc1ccc(C(=O)/C=C/C(=O)N(CC(=O)NCCC(C)C)Cc2cccs2)c(O)c1,0,3.5µM,0,0,0
COC(=O)C1=C(C)N(c2cc(C)cc(C)c2)/C(=C/c2ccc(O)cc2)C1=O,?,45µM,0,0,0
COc1cccc(C(c2c(O)nc(SC)n(C)c2=O)c2c(O)nc(SC)n(C)c2=O)c1,-,0,0,0,0
COc1cc(/C=C(\C#N)c2nc3ccccc3[nH]2)cc(OC)c1O,10µM,?,0,40µM,?
CC(C)Sc1nc2c(c(=O)[nH]c(=O)n2C)n1CC(O)COc1ccccc1 (centres undefined),22.4µM,?,0,0,0
CCOC(=O)c1sc(C)nc1C1CCN(C(=O)OCC)CC1,44.7µM,0,0,0,0
CCCOc1ccc(CNC(=O)c2ccc3nc(N4CCOCC4)sc3c2)cc1,0,0,0,0,0
CCOC(=O)c1ccc2c(c1)n(CCCS(=O)(=O)[O-])c(/C=C/c1ccc(Cl)cc1)[n+]2CC,-,0,0,0,0
CNC(=O)c1sc(-c2cccs2)nc1C,44.7µM,0,0,-,0
CC(=O)N1CCN(S(=O)(=O)c2ccc3c(c2)CC(=O)N3)CC1,0[12.7 µM],-,0,0,0
CCN(CC)S(=O)(=O)c1ccc2c(c1)c(=O)c(C(=O)N1CCN(c3cc(C)ccc3C)CC1)cn2C,0,-,0,-,0
CN(C)S(=O)(=O)c1cccc(C(=O)NC(=S)N(CCC#N)Cc2cccnc2)c1,0,45µM,0,0,0
NC(=O)NC(c1ccccc1)c1ccccc1,0,0,0,0,0
SMILES,G9a inh,Sfp inh,HP1b chromo inh,BAZ2B block,JMJD2A Tudor inh
Cc1ccc(NC(=O)Cn2c(CCC(=O)O)ccc2-c2cccs2)cc1,0,25µM,0,?,0
O=C(CC1C(=O)NCCN1Cc1cccc(F)c1)NC1CCCCCC1 (centres undefined),?,0,0,0,0
Cc1ccc(-c2c[nH]c(=S)n2-c2ccccc2)cc1,0.708µM,20µM,0,?,?
Cc1cc(C)n(-c2nc(C(=O)O)cs2)n1,50.1µM,0,0,?,0
COc1cccc(NC(=O)CCS(=O)(=O)c2cc3c(cc2Cl)NC(=O)CO3)c1,-,0,0,0,0
C#CCOCCOCCOCCNc1nc(N2CCN(C(=O)[C@H]([C@@H](C)CC)n3cc([C@@H](N)CO)nn3)CC2)nc(N2CCN(C(=O)[C@H]([C@@H](C)CC)n3cc([C@@H](N)CO)nn3)CC2)n1,0[12.7 µM],0,-,22.4µM,-
Cc1ccc(NC(=O)CN2CCOCC2)cc1Cl,0,0,0,0,0
COc1ccc(-c2cnc(SCC(=O)Nc3ccc4c(c3)OCO4)n2Cc2ccco2)cc1,25µM,0,?,?,20µM
